# Measured values taken from ChEMBL document CHEMBL2218924, “A broad activity screen in support of a chemogenomic map for kinase signalling research and drug discovery” (Biochem J, 2013).
# Columns and labels:
# [1] = target: T1, Tyrosine-protein kinase Mer (Homo sapiens) (UniProt Q12866); conditions: at 1 µM
# T1 sequence (whole entry): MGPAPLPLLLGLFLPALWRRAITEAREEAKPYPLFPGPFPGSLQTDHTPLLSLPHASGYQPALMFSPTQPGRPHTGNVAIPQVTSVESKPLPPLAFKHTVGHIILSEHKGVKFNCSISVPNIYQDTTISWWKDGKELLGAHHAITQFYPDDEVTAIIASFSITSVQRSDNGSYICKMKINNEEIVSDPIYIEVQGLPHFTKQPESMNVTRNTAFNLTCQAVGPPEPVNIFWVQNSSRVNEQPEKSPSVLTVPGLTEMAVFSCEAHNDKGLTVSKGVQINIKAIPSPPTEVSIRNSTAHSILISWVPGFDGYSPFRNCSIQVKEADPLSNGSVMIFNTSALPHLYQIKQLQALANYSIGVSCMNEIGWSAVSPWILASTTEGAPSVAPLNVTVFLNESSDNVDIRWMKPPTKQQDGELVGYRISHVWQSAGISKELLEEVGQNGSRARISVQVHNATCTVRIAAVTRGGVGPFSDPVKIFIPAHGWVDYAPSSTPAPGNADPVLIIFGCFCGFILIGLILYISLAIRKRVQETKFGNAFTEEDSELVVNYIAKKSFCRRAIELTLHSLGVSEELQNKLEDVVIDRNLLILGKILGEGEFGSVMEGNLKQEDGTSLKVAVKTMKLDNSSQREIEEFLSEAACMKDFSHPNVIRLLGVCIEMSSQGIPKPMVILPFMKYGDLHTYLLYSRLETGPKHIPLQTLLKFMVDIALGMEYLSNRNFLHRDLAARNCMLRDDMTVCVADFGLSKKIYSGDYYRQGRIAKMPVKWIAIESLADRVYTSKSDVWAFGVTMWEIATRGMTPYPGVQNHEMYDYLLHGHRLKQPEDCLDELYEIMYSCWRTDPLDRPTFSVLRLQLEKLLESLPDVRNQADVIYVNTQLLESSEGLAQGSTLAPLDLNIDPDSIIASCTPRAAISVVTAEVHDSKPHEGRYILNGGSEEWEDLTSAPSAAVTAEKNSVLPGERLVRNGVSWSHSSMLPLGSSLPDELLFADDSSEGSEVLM
# [2] = target: T1, Tyrosine-protein kinase Mer (Homo sapiens); conditions: at 10 µM
# [3] = target: Hepatocyte growth factor receptor (Homo sapiens) (UniProt P08581); conditions: at 1 µM
# Hepatocyte growth factor receptor (Homo sapiens), sequence (P08581 whole entry): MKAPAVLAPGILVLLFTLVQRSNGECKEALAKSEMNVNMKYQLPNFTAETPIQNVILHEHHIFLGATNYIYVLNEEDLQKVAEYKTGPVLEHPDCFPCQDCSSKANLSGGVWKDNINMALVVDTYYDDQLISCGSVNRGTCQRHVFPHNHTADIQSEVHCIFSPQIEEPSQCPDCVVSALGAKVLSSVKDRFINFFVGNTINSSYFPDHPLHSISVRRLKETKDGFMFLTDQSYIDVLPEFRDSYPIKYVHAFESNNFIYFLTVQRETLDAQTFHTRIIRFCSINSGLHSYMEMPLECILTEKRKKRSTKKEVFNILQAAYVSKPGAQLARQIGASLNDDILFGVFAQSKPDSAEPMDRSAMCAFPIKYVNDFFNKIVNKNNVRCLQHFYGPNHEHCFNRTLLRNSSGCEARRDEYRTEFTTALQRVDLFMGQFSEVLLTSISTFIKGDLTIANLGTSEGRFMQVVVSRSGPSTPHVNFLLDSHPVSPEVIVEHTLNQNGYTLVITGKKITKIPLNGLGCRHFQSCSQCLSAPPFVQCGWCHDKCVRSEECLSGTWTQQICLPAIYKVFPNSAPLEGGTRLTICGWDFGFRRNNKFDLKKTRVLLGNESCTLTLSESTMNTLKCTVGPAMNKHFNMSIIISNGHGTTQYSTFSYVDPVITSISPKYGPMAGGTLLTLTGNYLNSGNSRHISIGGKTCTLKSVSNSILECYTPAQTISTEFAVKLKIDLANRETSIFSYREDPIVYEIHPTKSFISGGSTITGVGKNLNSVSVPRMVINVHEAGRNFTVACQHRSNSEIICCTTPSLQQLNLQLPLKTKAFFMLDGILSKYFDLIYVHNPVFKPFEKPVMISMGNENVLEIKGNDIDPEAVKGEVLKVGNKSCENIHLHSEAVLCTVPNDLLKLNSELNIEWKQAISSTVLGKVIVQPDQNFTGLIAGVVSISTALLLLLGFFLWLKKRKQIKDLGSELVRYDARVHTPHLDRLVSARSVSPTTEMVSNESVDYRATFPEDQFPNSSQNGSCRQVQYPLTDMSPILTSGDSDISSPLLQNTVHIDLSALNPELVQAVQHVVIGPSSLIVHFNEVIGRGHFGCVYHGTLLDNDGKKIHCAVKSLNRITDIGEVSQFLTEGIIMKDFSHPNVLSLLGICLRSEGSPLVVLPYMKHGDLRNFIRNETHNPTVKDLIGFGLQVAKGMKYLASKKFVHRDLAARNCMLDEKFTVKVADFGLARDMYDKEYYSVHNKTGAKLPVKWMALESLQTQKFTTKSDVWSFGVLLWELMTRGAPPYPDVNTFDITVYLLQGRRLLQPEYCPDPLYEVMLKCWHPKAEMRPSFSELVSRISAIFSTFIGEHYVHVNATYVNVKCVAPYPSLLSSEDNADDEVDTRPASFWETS
# [4] = target: Hepatocyte growth factor receptor (Homo sapiens) (UniProt P08581); conditions: at 10 µM
# [5] = target: MAP kinase-interacting serine/threonine-protein kinase 2 (Homo sapiens) (UniProt Q9HBH9); conditions: at 1 µM
# MAP kinase-interacting serine/threonine-protein kinase 2 (Homo sapiens), sequence (Q9HBH9 whole entry, looked up): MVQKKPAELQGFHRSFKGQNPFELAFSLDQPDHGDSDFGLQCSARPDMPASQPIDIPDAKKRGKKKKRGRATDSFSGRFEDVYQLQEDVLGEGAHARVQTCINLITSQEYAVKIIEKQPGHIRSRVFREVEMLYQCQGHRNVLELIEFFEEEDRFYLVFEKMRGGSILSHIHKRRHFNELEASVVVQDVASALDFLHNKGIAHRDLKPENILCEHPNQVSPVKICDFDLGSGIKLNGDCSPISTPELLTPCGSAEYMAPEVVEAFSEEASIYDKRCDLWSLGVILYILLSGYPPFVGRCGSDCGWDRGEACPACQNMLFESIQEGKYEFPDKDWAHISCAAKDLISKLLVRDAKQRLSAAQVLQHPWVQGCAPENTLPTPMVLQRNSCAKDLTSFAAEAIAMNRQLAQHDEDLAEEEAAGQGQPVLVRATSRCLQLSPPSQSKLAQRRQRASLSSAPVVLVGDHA
# [6] = target: MAP kinase-interacting serine/threonine-protein kinase 2 (Homo sapiens) (UniProt Q9HBH9); conditions: at 10 µM
# [7] = target: T2, Muscle, skeletal receptor tyrosine-protein kinase (Homo sapiens) (UniProt O15146); conditions: at 1 µM
# T2 sequence (whole entry): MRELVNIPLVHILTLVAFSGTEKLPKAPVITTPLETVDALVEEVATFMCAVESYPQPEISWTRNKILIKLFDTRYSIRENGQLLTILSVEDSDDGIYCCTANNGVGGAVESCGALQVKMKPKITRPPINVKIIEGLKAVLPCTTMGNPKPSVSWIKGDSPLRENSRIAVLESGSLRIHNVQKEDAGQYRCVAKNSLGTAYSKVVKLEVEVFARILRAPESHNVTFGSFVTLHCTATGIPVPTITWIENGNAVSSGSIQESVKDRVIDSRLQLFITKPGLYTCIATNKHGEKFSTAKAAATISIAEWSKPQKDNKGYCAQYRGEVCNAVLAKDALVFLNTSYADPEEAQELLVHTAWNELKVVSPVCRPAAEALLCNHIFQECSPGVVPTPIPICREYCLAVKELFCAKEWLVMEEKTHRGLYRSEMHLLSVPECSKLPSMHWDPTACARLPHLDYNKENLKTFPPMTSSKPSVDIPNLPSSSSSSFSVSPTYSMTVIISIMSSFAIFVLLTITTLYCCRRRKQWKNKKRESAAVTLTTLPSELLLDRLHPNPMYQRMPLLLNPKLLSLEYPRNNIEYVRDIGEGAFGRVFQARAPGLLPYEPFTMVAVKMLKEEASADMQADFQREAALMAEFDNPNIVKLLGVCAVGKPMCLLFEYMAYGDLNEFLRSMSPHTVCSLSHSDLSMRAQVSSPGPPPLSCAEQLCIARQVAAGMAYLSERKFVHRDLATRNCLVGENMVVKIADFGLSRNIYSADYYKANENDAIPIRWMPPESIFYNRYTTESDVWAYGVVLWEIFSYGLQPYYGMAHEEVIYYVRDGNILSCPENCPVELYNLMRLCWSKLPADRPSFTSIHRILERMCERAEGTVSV
# [8] = target: T2, Muscle, skeletal receptor tyrosine-protein kinase (Homo sapiens); conditions: at 10 µM
# [9] = target: T3, Serine/threonine-protein kinase Nek11 (Homo sapiens) (UniProt Q8NG66); conditions: at 1 µM
# T3 sequence (whole entry): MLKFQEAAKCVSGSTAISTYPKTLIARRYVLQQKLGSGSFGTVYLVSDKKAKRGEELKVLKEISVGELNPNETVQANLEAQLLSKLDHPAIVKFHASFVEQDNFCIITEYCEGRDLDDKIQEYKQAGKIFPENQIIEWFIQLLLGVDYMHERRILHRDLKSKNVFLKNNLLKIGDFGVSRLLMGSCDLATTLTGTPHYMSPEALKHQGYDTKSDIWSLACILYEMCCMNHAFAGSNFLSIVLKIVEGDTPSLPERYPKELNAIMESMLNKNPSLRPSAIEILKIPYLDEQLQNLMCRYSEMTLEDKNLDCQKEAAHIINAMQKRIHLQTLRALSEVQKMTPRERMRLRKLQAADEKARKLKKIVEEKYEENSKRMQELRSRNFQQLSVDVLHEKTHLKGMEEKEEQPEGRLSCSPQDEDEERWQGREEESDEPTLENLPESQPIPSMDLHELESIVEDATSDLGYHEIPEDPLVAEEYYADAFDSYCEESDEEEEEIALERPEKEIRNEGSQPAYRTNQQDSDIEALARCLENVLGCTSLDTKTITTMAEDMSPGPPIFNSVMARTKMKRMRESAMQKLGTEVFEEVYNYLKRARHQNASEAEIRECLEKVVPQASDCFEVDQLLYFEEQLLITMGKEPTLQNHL
# [10] = target: T3, Serine/threonine-protein kinase Nek11 (Homo sapiens); conditions: at 10 µM
# [11] = target: T4, Serine/threonine-protein kinase Nek2 (Homo sapiens) (UniProt P51955); conditions: at 1 µM
# T4 sequence (whole entry): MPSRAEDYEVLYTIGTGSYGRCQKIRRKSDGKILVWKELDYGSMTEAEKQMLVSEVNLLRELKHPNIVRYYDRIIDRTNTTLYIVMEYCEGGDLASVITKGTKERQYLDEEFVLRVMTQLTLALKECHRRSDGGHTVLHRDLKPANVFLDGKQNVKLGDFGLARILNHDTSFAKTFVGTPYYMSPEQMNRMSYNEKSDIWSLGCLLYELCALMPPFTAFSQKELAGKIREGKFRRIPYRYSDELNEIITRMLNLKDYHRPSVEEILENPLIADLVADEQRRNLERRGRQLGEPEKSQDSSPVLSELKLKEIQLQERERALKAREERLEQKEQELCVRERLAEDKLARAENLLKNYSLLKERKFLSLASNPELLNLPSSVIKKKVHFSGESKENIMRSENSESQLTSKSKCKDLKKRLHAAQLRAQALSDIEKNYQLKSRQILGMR
# [12] = target: T4, Serine/threonine-protein kinase Nek2 (Homo sapiens); conditions: at 10 µM
# [13] = target: T5, Serine/threonine-protein kinase Nek3 (Homo sapiens) (UniProt P51956); conditions: at 1 µM
# T5 sequence (whole entry): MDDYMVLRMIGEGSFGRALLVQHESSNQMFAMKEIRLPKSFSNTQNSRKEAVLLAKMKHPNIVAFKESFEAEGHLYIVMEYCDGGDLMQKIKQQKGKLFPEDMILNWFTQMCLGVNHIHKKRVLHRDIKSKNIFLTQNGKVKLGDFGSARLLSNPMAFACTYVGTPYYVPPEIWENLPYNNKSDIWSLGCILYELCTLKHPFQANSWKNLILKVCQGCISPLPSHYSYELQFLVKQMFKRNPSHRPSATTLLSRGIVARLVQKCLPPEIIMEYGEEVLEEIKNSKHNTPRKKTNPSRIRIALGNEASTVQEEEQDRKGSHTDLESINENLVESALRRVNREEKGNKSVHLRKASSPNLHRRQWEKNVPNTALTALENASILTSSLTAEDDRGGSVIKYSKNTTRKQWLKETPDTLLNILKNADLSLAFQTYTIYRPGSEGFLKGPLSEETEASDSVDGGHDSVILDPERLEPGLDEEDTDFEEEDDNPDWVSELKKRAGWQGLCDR
# [14] = target: Serine/threonine-protein kinase tousled-like 2 (Homo sapiens) (UniProt Q86UE8); conditions: at 1 µM
# Serine/threonine-protein kinase tousled-like 2 (Homo sapiens), sequence (Q86UE8 whole entry, looked up): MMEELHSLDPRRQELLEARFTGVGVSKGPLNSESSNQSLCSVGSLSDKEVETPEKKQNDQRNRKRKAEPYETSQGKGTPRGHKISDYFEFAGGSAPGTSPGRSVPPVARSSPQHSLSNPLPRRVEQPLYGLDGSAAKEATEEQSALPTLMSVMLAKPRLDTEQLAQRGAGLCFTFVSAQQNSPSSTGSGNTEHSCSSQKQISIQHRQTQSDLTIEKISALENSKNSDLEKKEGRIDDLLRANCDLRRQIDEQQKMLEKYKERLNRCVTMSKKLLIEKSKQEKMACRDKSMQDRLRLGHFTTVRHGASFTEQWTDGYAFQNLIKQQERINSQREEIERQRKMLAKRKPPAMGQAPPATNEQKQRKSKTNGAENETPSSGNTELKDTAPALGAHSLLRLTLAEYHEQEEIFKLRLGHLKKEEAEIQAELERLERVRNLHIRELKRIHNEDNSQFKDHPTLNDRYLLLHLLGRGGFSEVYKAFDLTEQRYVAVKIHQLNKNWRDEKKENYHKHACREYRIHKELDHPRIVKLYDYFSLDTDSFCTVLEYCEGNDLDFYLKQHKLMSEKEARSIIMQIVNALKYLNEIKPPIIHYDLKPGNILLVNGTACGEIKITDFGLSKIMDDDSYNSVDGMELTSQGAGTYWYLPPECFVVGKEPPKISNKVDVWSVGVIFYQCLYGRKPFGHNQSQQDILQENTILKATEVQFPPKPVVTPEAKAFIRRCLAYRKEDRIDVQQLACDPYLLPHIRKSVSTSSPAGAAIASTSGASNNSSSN
# [15] = target: Serine/threonine-protein kinase tousled-like 2 (Homo sapiens) (UniProt Q86UE8); conditions: at 10 µM
# [16] = target: T6, Testis-specific serine/threonine-protein kinase 1 (Homo sapiens) (UniProt Q9BXA7); conditions: at 1 µM
# T6 sequence (whole entry): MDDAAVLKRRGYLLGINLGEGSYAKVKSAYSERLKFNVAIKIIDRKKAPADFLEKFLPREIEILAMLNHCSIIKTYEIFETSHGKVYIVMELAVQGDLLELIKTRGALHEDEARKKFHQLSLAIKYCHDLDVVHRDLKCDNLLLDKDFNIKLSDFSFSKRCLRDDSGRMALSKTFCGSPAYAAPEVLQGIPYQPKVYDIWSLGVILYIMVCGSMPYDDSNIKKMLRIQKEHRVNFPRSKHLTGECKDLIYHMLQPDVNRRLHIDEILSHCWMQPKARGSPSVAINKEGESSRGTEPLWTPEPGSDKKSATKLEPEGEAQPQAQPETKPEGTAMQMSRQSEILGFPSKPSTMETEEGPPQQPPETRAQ
# [17] = target: T6, Testis-specific serine/threonine-protein kinase 1 (Homo sapiens); conditions: at 10 µM
# [18] = target: T7, Testis-specific serine/threonine-protein kinase 2 (Homo sapiens) (UniProt Q96PF2); conditions: at 1 µM
# T7 sequence (whole entry): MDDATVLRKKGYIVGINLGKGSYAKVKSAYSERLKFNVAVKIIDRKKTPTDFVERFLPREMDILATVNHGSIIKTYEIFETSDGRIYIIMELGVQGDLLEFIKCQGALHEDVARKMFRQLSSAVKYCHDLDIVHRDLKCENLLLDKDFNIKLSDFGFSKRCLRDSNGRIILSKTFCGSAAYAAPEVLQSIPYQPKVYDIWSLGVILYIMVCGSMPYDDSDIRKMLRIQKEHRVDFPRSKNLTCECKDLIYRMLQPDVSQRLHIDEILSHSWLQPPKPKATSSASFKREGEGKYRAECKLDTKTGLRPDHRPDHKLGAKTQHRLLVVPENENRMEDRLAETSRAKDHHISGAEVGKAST
# [19] = target: T7, Testis-specific serine/threonine-protein kinase 2 (Homo sapiens); conditions: at 10 µM
# [20] = target: T5, Serine/threonine-protein kinase Nek3 (Homo sapiens); conditions: at 10 µM
Structure (SMILES),residual activity [1],residual activity [2],residual activity [3],residual activity [4],residual activity [5],residual activity [6],residual activity [7],residual activity [8],residual activity [9],residual activity [10],residual activity [11],residual activity [12],residual activity [13],residual activity [14],residual activity [15],residual activity [16],residual activity [17],residual activity [18],residual activity [19],residual activity [20]
O=c1[nH]c2ccccc2n1C1CCN(Cc2ccc(-c3nc4cc5[nH]cnc5cc4nc3-c3ccccc3)cc2)CC1,112%,51%,93%,88%,97%,67%,105%,84%,75%,88%,86%,84%,111%,104%,84%,97%,54%,106%,45%,–
O=C1Nc2ccc3ncsc3c2/C1=C/c1c[nH]cn1,6%,2%,18%,4%,9%,4%,53%,11%,50%,13%,64%,39%,102%,19%,3%,68%,31%,89%,86%,32%
